This note sets out measurements from PubChem BioAssay.

Assay [1] concerns the target Nuclear receptor coactivator 3 (Homo sapiens) (UniProt Q9Y6Q9). The assay is described as follows: NCOA3 GAL4-fusion reporter inhibition – cell-based, luminescence, quadruplicate, confirmation (AID 588792;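 active = mean inhibition over 43.08%, the solvent-only control mean plus 3 SD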;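 note: 0% = DMSO treated cells and 100% = gossypol at 36 µM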). The conditions noted are these: HEK293 GAL4-SRC3 luciferase reporter, at 3.6 µM, stronger effect = higher value. A general note: In a reporter assay the amount or activity of a reporter protein is the signal.

Assay [2] concerns transactivating tegument protein VP16 (Human herpesvirus 1), Gal4-VP16 luciferase reporter. The assay is described as follows: repression of VP16-driven luciferase reporter – cell-based, luminescence, high throughput, counter-screen for SRC3 inhibitor project (AID 588794; in the data active = inhibition above about 30%). The conditions noted are these: mammalian cells, at 3.6 µM, stronger effect = higher value.
The target of assay [3] is Nuclear receptor coactivator 1 (Homo sapiens) (UniProt Q15788). The assay can be described thus: NCOA1 GAL4-fusion reporter inhibition – cell-based, luminescence, quadruplicate, confirmation (AID 588820).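 Note: 0% = DMSO wells and 100% = gossypol 36 µM treated wells.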 The note with it: HEK293 GAL4-SRC1 luciferase reporter, at 3.6 µM, stronger effect = higher value.
Assay [4] is described as follows: repression of VP16-driven luciferase reporter – cell-based, luminescence, high throughput, counter-screen for SRC1 inhibitor project (AID 588824; in the data active = inhibition above about 25%). The conditions noted are these: cell-based VP16 transactivation luciferase luminescence; at 3.6 µM; stronger effect = higher value.
Assay [5] can be described thus: StAR promoter reporter inhibitors, counter-screen for LRH-1 inverse agonist project, cell-based, luminescence, high throughput (AID 651611; in the data active = inhibition above about 28%). The conditions noted are these: StAR promoter luciferase reporter counterscreen, at 3.6 µM, stronger effect = higher value. For orientation: Counterscreens check selectivity or assay interference.
In assay [6] the target is Nuclear receptor subfamily 5 group A member 2 (Homo sapiens) (UniProt O00482). The assay can be described thus: NR5A2 activity suppression in reporter cells – cell-based, luminescence, confirmation (AID 651613; in the data active = inhibition above about 42%;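 note: HEK293T cells co-transfected with LRH-1 and StAR promoter luciferase reporter; 0% = vehicle wells and 100% = parental cells lacking receptor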). The conditions noted are these: cell-based LRH-1 luciferase reporter, inverse agonism; at 3.6 µM; stronger effect = higher value.
The target of assay [7] is Steroidogenic factor 1 (Homo sapiens) (UniProt Q13285). The assay can be described thus: inverse agonism at SF1 nuclear receptor – cell-based, luminescence, high throughput, counter-screen for LRH-1 inverse agonist project (AID 651614; in the data active = inhibition above about 44%;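 note: cells cotransfected with StAR promoter reporter and SF1 expression vector; 0% = vehicle on cells with receptor and 100% = vehicle on cells lacking receptor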). The conditions noted are these: cell-based SF1 luciferase reporter, at 3.6 µM, stronger effect = higher value.
Assay [8] can be described thus: compounds suppressing VP16-driven luciferase signal – cell-based, luminescence, high throughput, counter-screen for LRH-1 inverse agonist project (AID 651615; in the data active = inhibition above about 33%). The note with it: Gal4-VP16 luciferase reporter cells, at 3.6 µM, stronger effect = higher value.
Assay [9] is described as follows: reduced OD of V66 E. coli with T4 gene 2 phage – absorbance, RecBCD inhibitor project, confirmation (AID 651982;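 active = mean inhibition over triplicates exceeding the hit threshold derived in the original primary screen, cut at about 11% in these data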). The conditions noted are these: E. coli V66 + T4 2- phage, growth OD; at 11.9 µM; stronger effect = higher value.
A short description of assay [10]: bacterial growth inhibition – absorbance, high throughput, counter-screen for RecBCD inhibitor project (AID 651983; in the data active = inhibition above about 20%;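 note: E. coli strain V66 grown with compound alone and no phage infection; 0% = bacteria with DMSO vehicle only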). The conditions noted are these: E. coli viability, absorbance (OD) growth; at 11.9 µM; stronger effect = higher value.
Assay [11] can be described thus: reduced optical density, T4-challenged addAB+ bacteria – absorbance, E. coli V3065, T4 phage, counter-screen for RecBCD inhibitor project, confirmation (AID 651984;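 active = mean inhibition above the solvent-only control wells' mean plus 3 SD, cut at about 22% in these data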;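 note: higher means less bacterial growth from phage killing when AddAB is blocked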). The conditions noted are these: E. coli expressing H. pylori AddAB + T4 phage, OD growth; at 11.9 µM; stronger effect = higher value; gene 2 mutant T4, recBCD-deleted host.
For assay [12], the system named is transactivating tegument protein VP16 (Human herpesvirus 1). The assay can be described thus: compounds suppressing VP16-driven luciferase signal – cell-based, luminescence, single concentration, counter-screen for SRC2 inhibitor project (AID 652007; in the data active = inhibition above about 36%). The conditions noted are these: cell-based VP16 transactivation luciferase reporter, at 8.9 µM, stronger effect = higher value.

Assay [13] addresses Nuclear receptor coactivator 2 (Homo sapiens) (UniProt Q15596). The assay can be described thus: inhibition of GAL4-SRC2 driven luciferase expression – cell-based, luminescence, HEK293, triplicate, confirmation (AID 652008;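 active = mean inhibition above 46.5%, the solvent-only control mean plus 3 SD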;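 note: 0% = DMSO-treated cells and 100% = Gossypol at 36 µM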). The conditions noted are these: HEK293 GAL4-SRC2 luciferase reporter, at 8.9 µM, stronger effect = higher value.

Values without a mark were called inactive. Some of the results follow. Active and inactive are the calls of the source.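 Rule for the calls, unless noted: active = mean inhibition above 46.68%, the untreated control wells mean plus 3 SD; inactive = the rest.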

Chain of Nuclear receptor coactivator 3 (Homo sapiens) (Q9Y6Q9 whole entry, looked up, the tested form may be a part): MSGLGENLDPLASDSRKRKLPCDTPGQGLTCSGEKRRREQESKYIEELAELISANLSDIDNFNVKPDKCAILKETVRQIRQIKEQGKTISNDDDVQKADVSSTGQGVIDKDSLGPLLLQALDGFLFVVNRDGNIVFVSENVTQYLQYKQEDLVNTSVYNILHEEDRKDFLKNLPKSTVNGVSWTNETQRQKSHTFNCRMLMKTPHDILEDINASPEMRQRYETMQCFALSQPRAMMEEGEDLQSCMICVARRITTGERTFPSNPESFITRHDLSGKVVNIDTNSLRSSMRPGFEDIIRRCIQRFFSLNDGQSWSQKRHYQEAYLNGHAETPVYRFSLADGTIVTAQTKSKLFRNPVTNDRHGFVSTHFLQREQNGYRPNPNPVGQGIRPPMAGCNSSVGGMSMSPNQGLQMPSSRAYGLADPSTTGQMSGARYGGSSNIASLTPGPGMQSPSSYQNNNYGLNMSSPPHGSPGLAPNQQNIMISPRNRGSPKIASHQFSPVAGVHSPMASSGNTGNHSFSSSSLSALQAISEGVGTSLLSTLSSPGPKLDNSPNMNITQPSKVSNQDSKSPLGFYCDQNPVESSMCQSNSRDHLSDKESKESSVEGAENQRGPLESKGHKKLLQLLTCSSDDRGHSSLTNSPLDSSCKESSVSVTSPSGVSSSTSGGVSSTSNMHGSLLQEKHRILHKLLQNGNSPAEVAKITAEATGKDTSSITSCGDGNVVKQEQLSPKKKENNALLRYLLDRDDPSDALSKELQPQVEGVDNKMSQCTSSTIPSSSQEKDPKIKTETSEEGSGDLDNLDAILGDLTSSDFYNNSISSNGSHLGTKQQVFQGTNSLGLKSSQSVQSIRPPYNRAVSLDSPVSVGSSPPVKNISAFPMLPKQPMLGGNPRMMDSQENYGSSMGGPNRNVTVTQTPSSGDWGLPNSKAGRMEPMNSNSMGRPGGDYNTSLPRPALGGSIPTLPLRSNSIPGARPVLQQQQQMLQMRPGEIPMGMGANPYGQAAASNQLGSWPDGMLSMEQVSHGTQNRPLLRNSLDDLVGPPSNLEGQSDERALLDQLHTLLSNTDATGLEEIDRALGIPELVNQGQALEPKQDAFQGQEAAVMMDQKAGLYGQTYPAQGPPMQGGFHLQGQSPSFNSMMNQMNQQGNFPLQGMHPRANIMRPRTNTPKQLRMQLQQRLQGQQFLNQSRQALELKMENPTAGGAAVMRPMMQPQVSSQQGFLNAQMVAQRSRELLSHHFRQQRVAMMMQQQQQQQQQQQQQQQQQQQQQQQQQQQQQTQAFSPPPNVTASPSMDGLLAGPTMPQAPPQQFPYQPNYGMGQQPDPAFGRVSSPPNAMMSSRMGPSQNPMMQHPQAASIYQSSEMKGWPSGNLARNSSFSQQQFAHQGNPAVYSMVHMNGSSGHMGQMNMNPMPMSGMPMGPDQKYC
Chain of Steroidogenic factor 1 (Homo sapiens) (Q13285 whole entry, looked up, the tested form may be a part): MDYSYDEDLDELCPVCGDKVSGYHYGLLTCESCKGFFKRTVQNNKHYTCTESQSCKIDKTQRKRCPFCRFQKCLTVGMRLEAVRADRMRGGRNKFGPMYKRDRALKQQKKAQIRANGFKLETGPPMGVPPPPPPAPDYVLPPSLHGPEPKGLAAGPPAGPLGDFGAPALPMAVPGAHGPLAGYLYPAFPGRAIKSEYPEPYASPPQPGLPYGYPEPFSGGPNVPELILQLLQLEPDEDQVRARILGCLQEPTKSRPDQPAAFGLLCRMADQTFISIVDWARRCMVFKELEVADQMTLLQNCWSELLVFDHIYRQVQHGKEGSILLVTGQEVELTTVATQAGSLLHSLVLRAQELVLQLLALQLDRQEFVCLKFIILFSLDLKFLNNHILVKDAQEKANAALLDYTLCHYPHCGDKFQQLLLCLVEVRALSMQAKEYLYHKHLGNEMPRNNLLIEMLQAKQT
Chain of Nuclear receptor subfamily 5 group A member 2 (Homo sapiens) (O00482 whole entry, looked up): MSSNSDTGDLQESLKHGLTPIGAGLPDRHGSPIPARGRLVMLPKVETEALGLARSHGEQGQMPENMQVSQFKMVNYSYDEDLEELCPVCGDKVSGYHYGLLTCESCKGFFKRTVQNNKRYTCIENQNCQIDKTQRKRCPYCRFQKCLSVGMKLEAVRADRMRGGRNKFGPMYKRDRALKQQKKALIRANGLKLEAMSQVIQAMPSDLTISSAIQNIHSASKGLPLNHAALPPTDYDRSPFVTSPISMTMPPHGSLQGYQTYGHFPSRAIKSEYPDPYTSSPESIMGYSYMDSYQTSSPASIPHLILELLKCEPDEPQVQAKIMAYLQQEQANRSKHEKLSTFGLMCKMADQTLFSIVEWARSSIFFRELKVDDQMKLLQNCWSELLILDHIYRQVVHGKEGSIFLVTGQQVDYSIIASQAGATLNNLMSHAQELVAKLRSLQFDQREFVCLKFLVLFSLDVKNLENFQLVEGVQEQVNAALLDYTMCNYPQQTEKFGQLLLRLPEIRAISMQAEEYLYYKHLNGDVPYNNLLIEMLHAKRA
Chain of Nuclear receptor coactivator 1 (Homo sapiens) (Q15788 whole entry, looked up, the tested form may be a part): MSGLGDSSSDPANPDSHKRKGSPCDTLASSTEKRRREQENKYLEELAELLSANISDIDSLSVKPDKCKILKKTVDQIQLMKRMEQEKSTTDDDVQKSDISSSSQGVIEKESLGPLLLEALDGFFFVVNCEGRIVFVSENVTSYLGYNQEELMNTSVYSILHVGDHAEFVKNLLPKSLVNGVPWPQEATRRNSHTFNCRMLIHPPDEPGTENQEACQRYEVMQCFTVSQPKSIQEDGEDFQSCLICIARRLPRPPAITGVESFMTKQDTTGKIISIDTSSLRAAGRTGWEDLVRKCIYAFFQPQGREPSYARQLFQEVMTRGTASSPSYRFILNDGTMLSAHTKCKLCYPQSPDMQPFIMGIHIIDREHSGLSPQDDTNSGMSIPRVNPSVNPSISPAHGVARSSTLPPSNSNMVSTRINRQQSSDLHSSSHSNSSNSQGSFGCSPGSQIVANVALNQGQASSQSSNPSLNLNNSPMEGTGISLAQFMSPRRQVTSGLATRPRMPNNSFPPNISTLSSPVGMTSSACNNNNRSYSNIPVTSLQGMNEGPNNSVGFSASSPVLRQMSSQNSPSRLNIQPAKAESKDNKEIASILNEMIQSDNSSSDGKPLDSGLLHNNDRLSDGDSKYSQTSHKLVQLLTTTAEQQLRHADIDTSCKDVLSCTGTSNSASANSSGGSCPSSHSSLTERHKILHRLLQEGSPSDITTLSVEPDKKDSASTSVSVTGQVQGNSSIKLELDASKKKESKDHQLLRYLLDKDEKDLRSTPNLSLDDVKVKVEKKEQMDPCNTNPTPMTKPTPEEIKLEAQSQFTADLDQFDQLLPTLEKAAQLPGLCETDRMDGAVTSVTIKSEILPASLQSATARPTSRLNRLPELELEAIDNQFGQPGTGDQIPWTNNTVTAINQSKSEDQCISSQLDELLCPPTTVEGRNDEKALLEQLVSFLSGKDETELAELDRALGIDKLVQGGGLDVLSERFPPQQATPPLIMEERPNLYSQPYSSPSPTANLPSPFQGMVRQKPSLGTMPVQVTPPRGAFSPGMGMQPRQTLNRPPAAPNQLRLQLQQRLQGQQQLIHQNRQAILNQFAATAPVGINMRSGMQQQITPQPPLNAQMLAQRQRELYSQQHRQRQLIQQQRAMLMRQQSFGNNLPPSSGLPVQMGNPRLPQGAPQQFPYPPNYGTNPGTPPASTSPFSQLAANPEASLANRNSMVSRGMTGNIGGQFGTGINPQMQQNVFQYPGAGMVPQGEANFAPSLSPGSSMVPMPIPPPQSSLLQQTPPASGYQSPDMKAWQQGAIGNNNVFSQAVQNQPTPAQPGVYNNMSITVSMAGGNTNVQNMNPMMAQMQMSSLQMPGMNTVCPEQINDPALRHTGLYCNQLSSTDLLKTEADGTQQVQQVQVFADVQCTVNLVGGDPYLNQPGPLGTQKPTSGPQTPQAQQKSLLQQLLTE

As for `CCN(CC)CCn1c2ccccc2c2cnc(N)c(C#N)c21`, the inhibition in assay [1] was 5.22%; in assay [2], 35.2% (active); in assay [3], 30.1%; in assay [4], 50.6% (active); in assay [5] it was 35.7% (active); in [6] it was 65.8% (active). The inhibition in [7] is 57.4% (active); in [8], 74.8% (active).

As for `C#CC[N+](C)(C)CCCCCCCCCCCC`, the inhibition is 29.2% in [1]; 45.9% (active) in [2]; 33.4% in [3]; 36.6% (active) in assay [4]; 29.7% (active) in assay [5]; 64.7% (active) in assay [6]. For the same molecule, the inhibition in [7] was 65.8% (active); in [8] it was 59.8% (active).

For `Cc1cc(C)nc(NC(=O)c2ccc(COc3ccccc3Cl)cc2)c1`, the inhibition is 36.6% in assay [1]; 45.3% (active) in assay [2]; 25.2% in [3]; 42.7% (active) in [4]; 38.9% (active) in assay [5]; 65.1% (active) in assay [6]. In addition, the figures for the inhibition in [7] and in assay [8] were 67.1% (active) and 57.7% (active), respectively.

As for `N#Cc1cc2c(nc1SCC(=O)N1CCOCC1)CCCCC2`, the inhibition is 21.1% in assay [1]; 21.5% in assay [2]; -34.5% in assay [3]; -17.9% in [4]; -55% in assay [5]; -116% in [6]. Also, the inhibition in [7] is -87.7%; in assay [8] it was -62.9%.

`NC(=Nc1nc(-c2ccccn2)cc2ccccc12)c1ccccn1`: the inhibition was 79% (active) in [1]; 47.7% (active) in assay [2]; 65.6% (active) in [3]; 28.4% (active) in assay [4]; 91.8% (active) in assay [5]; 107% (active) in assay [6]. Further, the inhibition in assay [7] was 88.8% (active); in assay [8] it was 59.3% (active).

Consider `CC[n+]1c(C=C2C=C(C)OC(C)=C2)sc2ccccc21`, for which the inhibition is 42.2% in assay [1]; 67.2% (active) in assay [2]; 40.9% in [3]; 71.5% (active) in [4]; 70.3% (active) in [5]; 108% (active) in assay [6]. The inhibition in assay [7] was 85% (active); in [8], 92.9% (active).

As to `O=C(NN=Cc1ccccc1O)NN=Cc1ccccc1O`, the inhibition in [9] is 1.25%; in [10], 2.69%; in [11], 6.88%.

For `COc1ccc(OC)c(Cc2cnc3nc(N)nc(N)c3c2C)c1`, the results for the inhibition in assay [9], in assay [10] and in assay [11] were 79.8% (active), 79.2% (active) and 85.3% (active), respectively.

As to `O=C(NCc1cccnc1)/C(=C\c1ccc(-c2ccc(Br)cc2)o1)S(=O)(=O)c1ccccc1`, the inhibition in [1] is 72.6% (active); in [2], 56.9% (active); in [3] it was 51.7% (active); in assay [4] it was 55.1% (active); in assay [5] it was 62.3% (active); in assay [6], 92.3% (active). The inhibition in assay [7] was 82% (active); in assay [8], 80.8% (active); in assay [12], 71.1% (active); in assay [13], 68.7% (active).

In the case of `O=C(CCl)Nc1cc(SCC(O)CO)cc([N+](=O)[O-])c1` (centres undefined), the inhibition in assay [1] was 91.6% (active); in [2], 72.7% (active); in assay [3], 56.9% (active); in assay [4], 78.6% (active); in assay [5] it was 95.8% (active); in assay [6] it was 110% (active). Also, the inhibition in [7] is 97.7% (active); in assay [8] it was 98.2% (active); in assay [12] it was 79% (active); in assay [13], 67.5% (active).

Regarding `Cc1cccc(-n2ncc3c(N(C)C4CCCCC4)ncnc32)c1`, the inhibition is 72.9% (active) in [1]; 64.4% (active) in assay [2]; 28.5% in assay [3]; 46.4% (active) in assay [4]; 60.6% (active) in [5]; 11.5% in assay [6]. The inhibition in assay [7] is 52.7% (active); in [8] it was 29%; in [12], 52.5% (active); in assay [13], 83% (active).

Turning to `COC(=O)c1cn(NC(=O)c2cc([N+](=O)[O-])ccc2F)c(=O)c2ccccc12`, the inhibition in assay [1] was 83.8% (active); in assay [2], 83.6% (active); in assay [3], 51.1% (active); in assay [4], 81% (active); in [5] it was 89% (active); in [6], 102% (active). The inhibition in assay [7] was 92.9% (active); in assay [8], 84.3% (active); in assay [12] it was 27.7%; in assay [13], 64.7% (active).

On to `CC1(C)N=C(N)N=C(N)N1c1ccc(CCCCc2ccccc2)cc1`, for which the inhibition was 31.1% in [1]; 68.2% (active) in assay [2]; 60.1% (active) in [3]; 66% (active) in assay [4]; 63.7% (active) in assay [5]; 89.9% (active) in assay [6]. Also, the inhibition in [7] is 85.7% (active); in assay [8] it was 80.6% (active); in assay [12] it was 26.9%; in assay [13], 29.4%.

Regarding `Cc1nc2c(-c3ccc(F)cc3)cnn2c(N)c1-c1ccccc1`, the inhibition in assay [1] is 55.5% (active); in assay [2], 38.8% (active); in [3], 29.6%; in [4], 7.29%; in [5], 6.33%; in assay [6], -102%. The inhibition in [7] was -17.6%; in [8] it was -0.77%; in assay [12], 74.5% (active); in assay [13] it was 79.6% (active).

On to `Clc1ccc(-n2ncc3c(N4CCCCCC4)ncnc32)cc1`, for which the inhibition in assay [1] was 77% (active); in assay [2] it was 69.2% (active); in assay [3], 52.9% (active); in [4], 54.3% (active); in [5], 71% (active); in assay [6] it was 24.8%. Besides, the inhibition in assay [7] is 65.8% (active); in assay [8], 43% (active); in assay [12] it was 57.4% (active); in assay [13], 84.6% (active).

In the case of `COCCn1c(C)cc(C2=NNC(=Nc3ccccc3F)SC2)c1C`, the inhibition was 57.4% (active) in assay [1]; 52.3% (active) in assay [2]; 60.5% (active) in assay [3]; 28.1% (active) in assay [4]; 54.2% (active) in assay [5]; -47% in [6]. In addition, the inhibition in [7] is 63% (active); in assay [8] it was -31.7%; in [12] it was 87.2% (active); in [13] it was 91.5% (active).

For the molecule `COc1ccc(/C=C2\SC(=O)N(CCCC(=O)Nc3cc(Cl)ccc3C(=O)O)C2=O)cc1`, the inhibition was 86.5% (active) in [1]; 77% (active) in assay [2]; 75.5% (active) in assay [3]; 70.3% (active) in [4]; 83.7% (active) in assay [5]; 94% (active) in [6]. The inhibition in assay [7] was 82% (active); in assay [8], 75.7% (active); in assay [12], 93.9% (active); in [13], 97.8% (active).

For orientation: inhibition means the relative decrease from the control value, in per cent.
